Results as given in the supplement of paper PMC3334620.
Over roughly 33,000 sequences, “E-score (-0.5 to 0.5)” has its median near -0.017; the highest 2% begin near 0.3. The entries come from a sample that favours the highest values as a whole.

biological target: T1, Sut1 (UniProt P53032); experiment: PBM E-score (8-mer binding enrichment) (E-score (-0.5 to 0.5)); higher = stronger / more preferred TF binding; details: protein concentration: 200 nM; construct: GST-full length
T1 sequence: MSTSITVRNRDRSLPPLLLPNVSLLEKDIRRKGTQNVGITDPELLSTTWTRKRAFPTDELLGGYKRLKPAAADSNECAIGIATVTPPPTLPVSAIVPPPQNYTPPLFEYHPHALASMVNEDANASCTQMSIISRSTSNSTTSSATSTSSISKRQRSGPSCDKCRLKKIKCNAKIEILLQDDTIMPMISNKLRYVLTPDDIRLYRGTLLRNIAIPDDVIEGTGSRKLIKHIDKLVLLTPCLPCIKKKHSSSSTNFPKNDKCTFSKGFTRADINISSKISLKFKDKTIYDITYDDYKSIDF
Experimental: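 Universal 'all 10-mer' protein binding microarrays (Agilent AMADID 015681) probed with GST-tagged S. cerevisiae TFs (full-length or DBD) made by in vitro transcription/translation (PURExpress), about 100-200 nM. Bound TF was detected with fluorescent anti-GST. Each ungapped 8-mer (which stands for itself and its reverse complement) is scored by the PBM enrichment score (E-score), a modified Wilcoxon-Mann-Whitney statistic from -0.5 to +0.5, computed with the Universal PBM Analysis Suite. Scale: above 0.35 generally sequence-specific binding.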

In order of rising “PBM E-score” value:
1. GGGGGTTA  -0.405
2. GAGGCTAC  -0.349
3. CCTCCCGA  -0.289
4. AGGGGTTA  -0.273
5. ACAAGTCG  -0.264
6. CCAAGACC  -0.261
7. AGGTCGAG  -0.257
8. CGAGCGTC  -0.241
9. GTGCAGGA  -0.23
10. CACCGACC  -0.226
11. AGCCCGTG  -0.224
12. AGGATCGC  -0.214
13. CGTCTGTC  -0.213
14. GCTCCAGA  -0.199
15. AGGAGGAG  -0.183
16. AGGGGTTC  -0.181
17. CTAGCGCA  -0.174
18. GGCGTCGA  -0.167
19. CGCACACA  -0.161
20. ACTATGGG  -0.155
21. CGTCCGTC  -0.154
22. CTGCTTGA  -0.153
23. GAGGTGGA  -0.151
24. AAGGCTGG  -0.146
25. CTCAGCTA  -0.13
26. ACTTAGCC  -0.129
27. GCTCTGCC  -0.128
28. GGGAGTCA  -0.126
29. GCTCTACA  -0.121
30. ACAAGTCA  -0.118
31. CGCGCAAC  -0.114
32. GCCCGACA  -0.106
33. AGAGGCTC  -0.103
34. ACACCTCG  -0.103
35. GCGTACTA  -0.0972
36. ATCACGGG  -0.0946
37. GAAACTGA  -0.0944
38. CGTTGGCA  -0.0897
39. CTGTCCTA  -0.0818
40. CGAAGTCA  -0.081
41. AACCCGTA  -0.0786
42. GGCCGACA  -0.0715
43. GGGATGGA  -0.0689
44. TAGTGCGA  -0.0645
45. AATTCTGG  -0.0608
46. CTTCGCAA  -0.0605
47. CACCGAGA  -0.0582
48. AGGTGTGG  -0.0561
49. AGTACGGC  -0.0481
50. AGATTGCC  -0.043
51. CTCCTGAA  -0.0399
52. CCGGGTTC  -0.0363
53. AGACTCAA  -0.0327
54. GAAGCGAC  -0.0313
55. CTGAACAC  -0.0309
56. GTGCTACA  -0.0297
57. ATACGAGA  -0.0254
58. ACGTACTA  -0.0235
59. CTTCTCTC  -0.0216
60. ATTACGGC  -0.0212
61. CGAGCTCG  -0.0197
62. ATTACGGG  -0.0151
63. CAAGCGGC  -0.0127
64. CGAAAAGC  -0.0121
65. GCTGAAGA  -0.00656
66. CCAAACAC  -0.00595
67. TCGATCAA  -0.00575
68. AGTCCATG  -0.00201
69. AGAATCCA  0.00183
70. ATCCGACC  0.00218
71. GGAGACAA  0.0139
72. AAGTGTCC  0.0158
73. ATCACGGC  0.0173
74. CTCTCACA  0.0236
75. GCATGCGA  0.0246
76. CAAAGTAC  0.0285
77. GCAGCACC  0.0294
78. ACGTATAG  0.0316
79. CCCCGACA  0.0397
80. CGACACTC  0.0434
81. AGGAGTCA  0.0481
82. GAAAGTCA  0.049
83. ACCGACAA  0.0505
84. ATCCGAGC  0.0537
85. CCACAAAA  0.0574
86. CGGCTTTA  0.0621
87. GCTTCTTA  0.0688
88. ATTTGCAG  0.0722
89. GTGCCGAA  0.0728
90. CGCCGAGA  0.0729
91. AGATGGTA  0.0768
92. ATCCGACA  0.0788
93. AATCCGTC  0.0795
94. CGTCCGTA  0.0823
95. AGTGATTA  0.0842
96. GGCCGAGA  0.0849
97. GACTGATA  0.0856
98. ATAAGTCG  0.0862
99. ATGACGTA  0.0909
100. GAGAATCA  0.0959
101. GTGGATTA  0.0983
102. AATTATCC  0.1
103. AAAAGTCT  0.102
104. CATATTGG  0.112
105. CTAAGTCC  0.114
106. TACTTACA  0.115
107. CATTATAA  0.126
108. GAACCGAA  0.13
109. ATTATATG  0.134
110. AAGATTCA  0.137
111. ATTTCAGC  0.137
112. AAAAGTCA  0.15
113. CATTATAC  0.151
114. GATTATAA  0.154
115. GGTACGGA  0.155
116. GGAAGTCC  0.159
117. CCCCGAGC  0.163
118. CAGAGTCC  0.17
119. AACCAGTC  0.173
120. AATTATTG  0.173
121. ACGCGTCG  0.174
122. ACCGATAA  0.18
123. AAAGTGAA  0.191
124. GCGCCGGA  0.196
125. ATCCGAGA  0.198
126. AGGAGTCC  0.202
127. ACCGAGCA  0.205
128. CTTATATC  0.222
129. CCGCCGGA  0.223
130. GATTATTA  0.229
131. CATTATTC  0.231
132. CTTCACTA  0.252
133. GGTCCGTA  0.253
134. AATTATAG  0.257
135. CTTTATTA  0.261
136. ATTATATC  0.262
137. AACACTAT  0.266
138. ATTTATTA  0.269
139. CAAAGTCC  0.282
140. TCTTAGAA  0.283
141. GTTATATA  0.286
142. CCGTACTA  0.297
143. GTTTATTA  0.302
144. AATTATTA  0.305
145. AATTATAC  0.308
146. AATTATTC  0.317
147. ATAAGTCC  0.317
148. GAAAGTCC  0.326
149. CTTATATA  0.334
150. AATTATAA  0.335
151. ATTATATA  0.337
152. ATTACGGA  0.353
153. GTCCGACA  0.366
154. ACAAGTCC  0.374
155. CCTCCGGA  0.374
156. AGTACGGA  0.374
157. CTCCGACA  0.375
158. CGAAGTCC  0.378
159. CGGGGTTA  0.382
160. TCCGATAA  0.387
161. CTCCGACC  0.391
162. AAAAGTCC  0.394
163. CGGGGTTC  0.398
164. ATCACGGA  0.402
165. AGTCCGTC  0.424
166. GTCCGAGA  0.428
167. AGTCCGTG  0.431
168. CTCCGAGC  0.437
169. GCTCCGGA  0.442
170. AGTCCGTA  0.445
171. CTCCGAGA  0.459
172. CGGAGTCA  0.474
173. CGGAGTCC  0.486
